# From PubChem
# HCV inh – blocks hepatitis C virus; Huh7.5.1 HCVcc-Cre infection, luciferase reporter, 44 h; Potency, µM (series often up to 41.8 µM), inactives show at the top dose activity change, negative = inhibition, actives largely listed as inhibitors; actives 3.4% (n = 340,000)
#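 Antiviral activity was scored by luciferase reporter output from cells infected with HCVcc-Cre (~0.5 moi) in presence of compound, 44 h infection period, cells seeded 1,000/well 4 h prior.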
# Pf growth 96h – inhibits malaria parasite growth, 96 h. P. falciparum luciferase reporter growth, 96 h. Potency, µM (top dose mostly 28.7 µM), inactives show top-dose activity change, negative = inhibition, usual class: inhibitors. actives 6.9% (n = 320,000)
#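 Infected RBCs, 2% Hct / 0.05% parasitemia final; luciferase-reporter P. falciparum; cpd 96 h, 37 C, 5% CO2; luciferase detection reagent; luminescence.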
# Pf growth 48h – P. falciparum growth inhibition at 48 hours (one generation). P. falciparum luciferase growth in erythrocytes, 48 h. Potency, µM (titrated, usually from 28.7 µM), inactives show at the highest dose activity change, negative = inhibition, usual class: inhibitors. actives 5.9% (n = 310,000). AID 504832
#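 Here the parasites carry a stable luciferase gene and grow inside erythrocytes in Albumax-based RPMI medium with compound for one erythrocytic cycle. Activity is scored as loss of luminescent signal.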
# AMA1-RON2 inh – inhibitors of Plasmodium falciparum AMA1-RON2 interaction; AlphaScreen AMA1-biotinylated RON2 peptide binding; Potency, µM (top dose mostly 58.2 µM), inactives show top-dose activity change, negative = inhibition, hits mostly inhibitors; actives 0.2% (n = 360,000); AID 720542;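 note: 0% = vehicle wells and -100% = peptide control; nearly all actives have a fitted effect of over 45% in size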
#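 AMA1 (3D7) with his tag at 25 nM final met compounds first, then biotinylated RON2 peptide at 25 nM; detection used donor plus acceptor beads, 10 µg/mL apiece, read by AlphaScreen after 30 min at room temperature.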
# * hit, by the source's call; ? = inconclusive; nt = no result shown; [ ] = dose if it differs, or a comment. Sampled rows, rich in hits. Any-hit rate of the full collection: about 11%. Calls come from the whole dose curve; as a rule, active = well fitted curve in the direction sought with a large enough effect; inconclusive = small, poorly fitted or top-dose-only effect, or another doubt; inactive = no such curve, though single readings can be large; an effect the other way counts as inactive or inconclusive. Unless noted, % is set by controls: 0 for no effect and ±100 for the full control effect; potency is the fitted concentration of half-maximal effect.
SMILES,HCV inh,Pf growth 96h,Pf growth 48h,AMA1-RON2 inh
CCOC1(C)OCC(=O)[C@]2(CCC3C4CCC5=CC(=O)C=CC5(C)C4C(=O)CC32C)O1 (some centres undefined),13%,?,10µM*,12%
CCN(CC)S(=O)(=O)c1ccc2c(c1)c(=O)c(C(=O)NCc1ccc3c(c1)OCO3)cn2C,1%[0.335 µM],-5%,-10%,nt
Cc1ccc(C(=O)N/C(=C\c2cn(C)c3ccccc23)C(=O)NCCCN2CCOCC2)cc1,-4%,-9%,?,1%
O=C(OCC(=O)N1CCc2ccccc21)c1c2c(nc3ccccc13)CCCC2,2µM*,?,8.3µM*,-9%
O=C(COc1ccc(S(=O)(=O)N2CCOCC2)cc1)Nc1ccc(Cl)c(C(F)(F)F)c1,?,-4%,9.3µM*,5%
Clc1ccc(-c2ccn[nH]2)cc1,6%,?,149%,-11%
Cc1cc(Nc2cc(Cl)cc(Cl)c2)nc(N)n1,?,2.3µM*,1.9µM*,-6%
C(=C\c1ccco1)/c1nc2ccccc2[nH]1,-10%,0%,18%,-6%
O=C(Nc1cccs1)Nc1c(F)c(F)c(F)c(F)c1F,7%,89%,?,20%
CCc1cc2c(=O)c(-c3nc4ccccc4n3C)coc2c(CN2CCCCC2)c1O,10%,2.9µM*,-19%,-5%
CCn1cc([N+](=O)[O-])c(C(=O)N2N=C(c3ccc4ccccc4c3)CC2c2cc(Br)ccc2O)n1 (centres undefined),?,?,3.3µM*,-14%
CCc1nc(SCC(=O)NNC(=O)c2ccc(OC)cc2)c2ccccc2n1,2%,?,-17%,78%
CC(C)c1ccc(NC(=S)NNC(=O)c2cccs2)cc1,12%,-11%[1.15 µM],20%,87%
CC1(C)Cc2cccc(OCC(=O)OCC(=O)Nc3ccc(S(N)(=O)=O)cc3)c2O1,nt,nt,nt,11%
COc1ccc2[nH]cc(CCNC(=O)Cc3ccc(F)cc3)c2c1,5%,?,30%,6%
COc1ccc(-n2nc([N+](=O)[O-])c(=NCCCN3CCCC3=O)n2O)cc1,?,5%,34%,5%
CCCC(=O)Nc1nnc(S(=O)(=O)N(CC)c2ccc(OC)cc2)s1,-5%,27%,12%,2%
O=C(C1CC(=O)N(c2ccc(Cl)cc2)C1)N1CCN(Cc2ccc3c(c2)OCO3)CC1 (centres undefined),?,0%,-5%,-26%
O=C(CCc1ccc(S(=O)(=O)N2CCOCC2)cc1)N1CCN(Cc2ccc3c(c2)OCO3)CC1,?,3.3µM*,nt,-3%
C=C(C)CN(CC)C(=O)CSc1ccc(S(=O)(=O)N2CCN(Cc3ccccc3)CC2)cn1,?,8.3µM*,?,-9%
COC(=O)c1sc(NC(=O)C2c3ccccc3Oc3ccccc32)c(C(=O)OC)c1C,?,10µM*,1.7µM*,-6%
Cc1cccc(CN2CCC(Oc3ccc(C(=O)N4CCCCC4)cc3)CC2)c1,-12%,9.3µM*,?,-13%
Cc1ccc(/C=N/NC(=O)c2nn(C)cc2Cl)cc1,13%,122%,197%,10%
COc1ccc(CN2CCN(Cc3ccc(Br)cc3)CC2)c(OC)c1OC,13µM*,39%,0%,?
COc1ccc([C@H]2CC(=O)C=C(c3cc(OC)ccc3OC)C2)cc1,?,?,?,-19%
SMILES,HCV inh,Pf growth 96h,Pf growth 48h,AMA1-RON2 inh
Cc1ncc(CN2CCCC(CCC(=O)NCc3ccc(F)c(F)c3)C2)s1 (centres undefined),0%,?,-23%,-16%
CC1=C(C(=O)Nc2ccc(F)cc2)C(c2cccc(C)c2)n2nc(CCCO)nc2N1 (centres undefined),2%,6.6µM*,-3%,9%
Cc1cccc(NC(=O)C2(c3ccccc3)CC2(Cl)Cl)c1 (centres undefined),-26%,?,?,0%
O=C(NCc1ccccc1)C1=C[C@H](c2coc3ccccc3c2=O)C[C@H](OCCCCO)O1,-10%[8.37 µM],10µM*,?,2%
Nn1c(-c2ccccc2Cl)nnc1-c1ccccc1Cl,-19%,49%,72%,-9%
S=C(NN=C1C2CC3CC(C2)CC1C3)Nc1ccccc1,13%,10µM*,nt,50%
CCOC(=O)c1nc2cc3n(c(C)c-2c1C)C(C)C(C)=C3C (centres undefined),?,2.3µM*,7.4µM*,-1%
CCn1cc([N+](=O)[O-])c(C(=O)N2N=C(c3ccc(O)c(OC)c3)CC2c2ccccc2O)n1 (centres undefined),?,15µM*,?,-1%[2.32 µM]
O=[N+]([O-])C(/C=C(\Cl)[N+](=O)[O-])=C1N(Cc2ccc(Cl)nc2)CCN1Cc1ccc(Cl)nc1,?,6.6µM*,2.3µM*,-3%
CNC(=O)NC(=O)C(C)OC(=O)c1oc2ccccc2c1CSc1ccc(Cl)cc1 (centres undefined),-1%,?,?,?
O=C(O)c1cc([N+](=O)[O-])cc2c1C=Cc1ccccc1O2,33%,-19%,18%,1%
Cc1cccc(CN2CCC(Oc3ccc(C(=O)N4CCCC4)cc3)CC2)n1,31%,2.3µM*,?,28%
COc1cccc(CNC(=O)c2ccc(C)c(S(=O)(=O)N3CCCCC3)c2)c1,10µM*,?,?,-2%
O=c1c(N=Nc2ccc(O)cc2)c(-c2ccccc2)[nH]n1-c1ccc([N+](=O)[O-])cc1,?,11%,11%,10%
CSc1nnc2n(C3CCCCC3)c(=O)c3c4c(sc3n12)CCCC4,14%,-7%,3%,nt
Cc1ccc(-c2ccc([C@H]3[C@H]4C=CC[C@@H](C)[C@@H]4C(=O)N3Cc3ccccc3)c(F)c2)cc1,56%[8.37 µM],10µM*,12µM*,0%
CN1C(=O)CC(N2CCN(CCN=CC3=C(O)CC(C)(C)CC3=O)CC2)C1=O (centres undefined),18%,12µM*,-11%,48%
Cc1ccc2c(c1)c1c3n2CCN(CCC#N)C3CCC1 (centres undefined),nt,nt,nt,-4%
Cc1ccc(CNCC(O)c2ccccc2)s1 (centres undefined),22%,123%,12µM*,17%
N#Cc1nc(Cc2cccc3ccccc23)oc1N1CCN(c2ccccc2)CC1,-15%,-30%,nt,-22%
CCc1ccc(CCC(=O)Nc2sc(C)c(C)c2C(=O)OC)o1,-14%,nt,5%,27µM*
CCCOC1CCCN(C(=O)c2ccc3oc(C(C)C)nc3c2)C1 (centres undefined),13%,34%,8%,-6%
O=C1CN(S(=O)(=O)c2ccc([N+](=O)[O-])cc2)CC(=O)N1,-3%,12µM*,41%,21%
COC(=O)c1cc(OC)c(OC)cc1NC(=O)CCc1ccc(C)o1,?,17%,10µM*,-2%
COc1ccc(S(=O)(=O)n2ccc(C(C)Oc3ccc(-c4ccccc4)c(F)c3)n2)cc1 (centres undefined),?,17µM*,13µM*,0%
COc1ccc(/C(N)=N/OC(=O)c2cccc([N+](=O)[O-])c2)cc1OC,5%,nt,9%,0%
Cc1ccc(-c2nnc(N3CCCCC3)c3ccccc23)cc1,?,-25%,?,-4%
